Test [1] concerns Tyrosine-protein kinase ABL1 (Homo sapiens), P00519 [T315I]. Particulars: at 1 µM.
Test [2] has as its system Tyrosine-protein kinase ABL1 (Homo sapiens), P00519 [Y253F]. The settings on record: at 0.1 µM.
Test [3] has the same test system. The settings on record: at 1 µM.
The target of test [4] is Tyrosine-protein kinase ABL1 (Homo sapiens) (UniProt P00519). The settings on record: at 0.1 µM.
For test [5] the target is unchanged. Particulars: at 1 µM.
Test [6] addresses ALK tyrosine kinase receptor (Homo sapiens) (UniProt Q9UM73). Particulars: at 0.1 µM.
Test [7] has the same target. The settings on record: at 1 µM.
For test [8], the target named is Tyrosine-protein kinase ABL2 (Homo sapiens) (UniProt P42684). The settings on record: at 0.1 µM.
Test [9] shares this target. Particulars: at 1 µM.
Test [10] deals with Tyrosine-protein kinase receptor UFO (Homo sapiens) (UniProt P30530). The settings on record: at 0.1 µM.
Tyrosine-protein kinase receptor UFO (Homo sapiens), sequence (P30530 whole entry): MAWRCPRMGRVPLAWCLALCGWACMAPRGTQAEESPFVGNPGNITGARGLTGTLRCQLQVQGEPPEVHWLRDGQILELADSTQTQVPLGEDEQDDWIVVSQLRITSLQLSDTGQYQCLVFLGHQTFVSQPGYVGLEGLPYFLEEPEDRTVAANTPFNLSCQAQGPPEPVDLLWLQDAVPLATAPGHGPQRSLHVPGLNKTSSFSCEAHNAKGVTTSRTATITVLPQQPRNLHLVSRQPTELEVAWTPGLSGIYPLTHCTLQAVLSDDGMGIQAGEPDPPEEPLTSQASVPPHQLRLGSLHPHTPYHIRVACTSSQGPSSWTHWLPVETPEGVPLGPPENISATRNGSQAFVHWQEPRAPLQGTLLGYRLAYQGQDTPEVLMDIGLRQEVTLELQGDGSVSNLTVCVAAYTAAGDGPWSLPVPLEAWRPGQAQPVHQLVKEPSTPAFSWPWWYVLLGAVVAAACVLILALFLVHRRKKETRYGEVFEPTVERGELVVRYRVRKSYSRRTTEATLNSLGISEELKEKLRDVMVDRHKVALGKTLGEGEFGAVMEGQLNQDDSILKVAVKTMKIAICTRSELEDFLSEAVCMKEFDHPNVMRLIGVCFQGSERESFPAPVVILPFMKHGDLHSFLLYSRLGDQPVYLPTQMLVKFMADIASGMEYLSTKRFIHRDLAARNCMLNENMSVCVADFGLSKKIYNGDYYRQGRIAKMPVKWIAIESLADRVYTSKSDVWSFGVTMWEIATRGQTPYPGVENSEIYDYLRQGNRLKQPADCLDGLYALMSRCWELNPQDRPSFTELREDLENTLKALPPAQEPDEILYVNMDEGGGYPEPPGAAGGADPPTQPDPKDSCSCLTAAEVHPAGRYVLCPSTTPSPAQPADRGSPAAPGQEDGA

ALK tyrosine kinase receptor (Homo sapiens), sequence (Q9UM73 19-1620 limits assumed): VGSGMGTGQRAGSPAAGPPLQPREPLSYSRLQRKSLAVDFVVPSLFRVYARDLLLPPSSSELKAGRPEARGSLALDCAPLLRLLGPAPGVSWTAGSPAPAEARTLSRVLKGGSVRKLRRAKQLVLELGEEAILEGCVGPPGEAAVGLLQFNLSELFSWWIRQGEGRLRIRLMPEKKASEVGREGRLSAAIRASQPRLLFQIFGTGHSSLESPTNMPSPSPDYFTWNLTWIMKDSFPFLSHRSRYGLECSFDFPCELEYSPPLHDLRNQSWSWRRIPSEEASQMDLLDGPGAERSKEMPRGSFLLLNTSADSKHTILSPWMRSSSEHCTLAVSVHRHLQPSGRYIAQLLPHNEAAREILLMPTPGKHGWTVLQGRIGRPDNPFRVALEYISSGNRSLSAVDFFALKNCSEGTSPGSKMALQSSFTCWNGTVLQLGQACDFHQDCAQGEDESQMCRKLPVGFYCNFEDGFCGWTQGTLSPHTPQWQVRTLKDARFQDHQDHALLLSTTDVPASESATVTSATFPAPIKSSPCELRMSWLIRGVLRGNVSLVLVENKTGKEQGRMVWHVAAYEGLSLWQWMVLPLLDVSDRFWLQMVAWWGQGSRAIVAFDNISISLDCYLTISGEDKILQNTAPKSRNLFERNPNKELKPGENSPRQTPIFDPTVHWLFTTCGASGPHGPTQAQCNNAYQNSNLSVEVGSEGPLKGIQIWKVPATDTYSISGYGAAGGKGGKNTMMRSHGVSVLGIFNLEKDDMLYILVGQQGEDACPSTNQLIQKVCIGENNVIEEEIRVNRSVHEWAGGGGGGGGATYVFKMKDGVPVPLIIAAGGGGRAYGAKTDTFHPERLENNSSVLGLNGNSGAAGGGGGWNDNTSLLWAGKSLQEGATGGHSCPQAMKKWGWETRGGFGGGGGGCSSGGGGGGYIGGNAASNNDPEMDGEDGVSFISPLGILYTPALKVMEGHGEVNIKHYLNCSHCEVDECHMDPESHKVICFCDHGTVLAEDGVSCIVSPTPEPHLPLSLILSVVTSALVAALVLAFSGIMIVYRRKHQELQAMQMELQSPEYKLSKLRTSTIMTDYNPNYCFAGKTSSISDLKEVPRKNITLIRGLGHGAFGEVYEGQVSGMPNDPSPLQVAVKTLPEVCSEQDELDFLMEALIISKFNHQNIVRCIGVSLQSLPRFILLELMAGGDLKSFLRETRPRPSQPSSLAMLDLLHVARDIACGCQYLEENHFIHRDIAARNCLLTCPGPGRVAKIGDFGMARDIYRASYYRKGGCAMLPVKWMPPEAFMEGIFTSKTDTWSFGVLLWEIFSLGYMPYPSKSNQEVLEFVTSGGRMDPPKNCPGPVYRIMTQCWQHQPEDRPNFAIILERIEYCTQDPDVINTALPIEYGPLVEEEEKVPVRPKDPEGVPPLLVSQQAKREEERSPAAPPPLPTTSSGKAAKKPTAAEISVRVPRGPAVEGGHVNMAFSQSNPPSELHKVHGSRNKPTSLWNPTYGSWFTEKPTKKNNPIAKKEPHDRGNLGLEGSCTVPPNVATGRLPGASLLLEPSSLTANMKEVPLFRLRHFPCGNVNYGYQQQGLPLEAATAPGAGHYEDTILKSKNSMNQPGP
Tyrosine-protein kinase ABL2 (Homo sapiens), sequence (P42684 whole entry): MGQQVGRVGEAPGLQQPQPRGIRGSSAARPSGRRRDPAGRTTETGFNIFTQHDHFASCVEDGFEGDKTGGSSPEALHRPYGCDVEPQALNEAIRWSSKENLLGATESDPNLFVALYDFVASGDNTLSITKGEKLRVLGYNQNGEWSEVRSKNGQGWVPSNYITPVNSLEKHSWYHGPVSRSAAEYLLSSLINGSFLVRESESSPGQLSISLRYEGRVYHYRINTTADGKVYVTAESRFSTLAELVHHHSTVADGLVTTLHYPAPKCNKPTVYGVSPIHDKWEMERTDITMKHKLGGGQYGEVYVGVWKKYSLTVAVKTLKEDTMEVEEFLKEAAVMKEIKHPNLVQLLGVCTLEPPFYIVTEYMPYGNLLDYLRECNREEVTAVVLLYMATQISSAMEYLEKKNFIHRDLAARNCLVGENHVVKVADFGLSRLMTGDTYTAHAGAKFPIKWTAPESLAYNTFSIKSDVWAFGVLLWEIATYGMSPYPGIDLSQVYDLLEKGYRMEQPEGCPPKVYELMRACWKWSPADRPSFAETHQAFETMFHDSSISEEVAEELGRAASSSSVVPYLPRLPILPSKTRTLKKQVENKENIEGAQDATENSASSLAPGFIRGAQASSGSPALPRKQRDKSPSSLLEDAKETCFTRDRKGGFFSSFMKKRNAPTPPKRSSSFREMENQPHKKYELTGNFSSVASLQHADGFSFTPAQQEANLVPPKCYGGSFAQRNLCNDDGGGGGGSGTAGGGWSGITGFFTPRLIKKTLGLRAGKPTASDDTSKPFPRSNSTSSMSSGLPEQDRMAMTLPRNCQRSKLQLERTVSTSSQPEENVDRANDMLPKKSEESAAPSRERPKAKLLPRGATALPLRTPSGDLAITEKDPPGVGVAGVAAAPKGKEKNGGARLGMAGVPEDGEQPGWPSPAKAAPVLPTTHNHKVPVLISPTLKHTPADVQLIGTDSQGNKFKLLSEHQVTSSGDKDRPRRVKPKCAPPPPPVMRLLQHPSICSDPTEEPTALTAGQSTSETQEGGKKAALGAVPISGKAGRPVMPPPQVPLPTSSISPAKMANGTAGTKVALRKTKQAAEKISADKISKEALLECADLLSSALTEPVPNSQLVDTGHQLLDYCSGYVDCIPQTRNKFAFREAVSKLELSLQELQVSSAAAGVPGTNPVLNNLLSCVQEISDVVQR

On to `COc1cc2c(cc1Nc1nc(Nc3ccsc3C(N)=O)c3cc[nH]c3n1)N(C(=O)CN(C)C)CCC2`, for which the inhibition in test [1] came out at 2.06%; in [2], 1.77%; in test [3], 5.17%; in test [4], 1.69%; in test [5], 3.88%; in [6] it was 83.9%. Also, the inhibition in test [7] was 85.4%; in test [8], 5.49%; in test [9], 8.21%; in test [10] it was 22.9%.

`COc1cc(C=NNc2ncnc3c2cnn3Cc2ccccc2)ccc1O`: the inhibition in test [1] is 61.6%; in test [2], 52.2%; in test [3] it was 90.8%; in test [4], 40.6%; in test [5], 71.9%; in [6], -4.96%. The inhibition in test [7] was -2.43%; in [8] it was 20.3%; in test [9] it was 49.2%; in test [10], 5.07%.

In the case of `Cc1cc(-c2ccco2)cc(C)c1/C=C/c1cncc(-c2nn[nH]n2)c1`, the inhibition is 2.45% in test [1]; 1.92% in [2]; 4.15% in [3]; 2.83% in [4]; 4.58% in test [5]; 2.41% in [6]. The inhibition in test [7] came out at 2.74%; in test [8] it was 2.77%; in test [9], 8.69%; in test [10] it was 0.06%.

For the compound `NS(=O)(=O)c1ccc(-c2ccc3c(NC(=O)C4CC4)n[nH]c3c2)cc1`, the inhibition in test [1] is 15.1%; in test [2] it was 4.41%; in test [3] it was 8.81%; in test [4], 8.32%; in test [5], 14.2%; in [6] it was 2.73%. Also, the inhibition in test [7] is 3.11%; in test [8], 6.43%; in test [9], 7.09%; in test [10], -4.27%.

Take `NC(=O)c1sc(-n2cnc3cc(C(F)(F)F)ccc32)cc1OCc1ccccc1Br`: the inhibition in test [1] was found to be 1.66%; in test [2], 4.14%; in test [3], 4.68%; in test [4], 3.16%; in test [5], 3.85%; in [6] it was 1.22%. The inhibition was 1.22% in test [7], 2.86% in [8], 4.58% in [9] and -0.22% in [10].

With `CCn1c(-c2nonc2N)nc2c(C#CC(C)(C)O)nc(O[C@@H](CN)c3ccccc3)cc21`, the inhibition in test [1] is 4.28%; in test [2] it was -0.01%; in test [3], 0.57%; in [4], 0.27%; in [5], 5.55%; in [6] it was 0.41%. Further, the inhibition in test [7] worked out at 19.6%; in test [8] it was 1.15%; in test [9], 6.91%; in test [10] it was 1.96%.

Regarding `Fc1ccc(-c2ncn(C3CCNCC3)c2-c2ccnc(Oc3ccccc3)n2)cc1`, the inhibition in [1] was -0.9%; in [2], 1.35%; in test [3], 2.58%; in [4] it was -2.46%; in [5], -4.75%; in test [6], -2.73%. The inhibition in test [7] is -0.15%; in test [8] it was -2.93%; in test [9] it was -3.16%; in [10] it was -4.72%.

Consider `CCn1c(-c2nonc2N)nc2c(C#CCN)ncc(OCCCN)c21`, for which the inhibition in test [1] is 1.94%; in test [2], -2.47%; in test [3], -2.94%; in test [4], 1.03%; in test [5] it was 2.03%; in [6], -6.6%. The inhibition was -0.9% in test [7], -2.47% in test [8], -0.76% in test [9] and 7.73% in [10].

As to `COc1cccc(COc2cc(-n3cnc4ccccc43)sc2C(N)=O)c1`, the inhibition in test [1] was 0.66%; in [2], -1.91%; in [3] it was 2.67%; in test [4], -2.41%; in test [5], 0.81%; in test [6] it was -0.33%. Moreover, the inhibition in [7] was 2.9%; in test [8], -0.24%; in [9] it was 0.86%; in test [10], 0.14%.

With `Nc1nonc1-c1nc2cnccc2n1C1CCCCC1`, the inhibition in test [1] was -0.01%; in test [2] it was -0.51%; in test [3] it was 2.63%; in [4], -0.08%; in test [5], 7.12%; in test [6] it was -2.37%. The inhibition in test [7] was 2.16%; in test [8] it was 1.35%; in test [9], 3.74%; in test [10], 4.13%.

`CCn1c(-c2nonc2N)nc2c(C#CC(C)(C)O)ncc(OC[C@@H]3CCCN3)c21`: the inhibition in test [1] was 0.65%; in test [2], 0.65%; in test [3], -0.13%; in [4], 1.81%; in test [5] it was -0.45%; in test [6] it was -0.46%. For the same compound, the inhibition amounted to 1.45% in [7], 1.42% in [8], 2.28% in test [9] and 0.65% in test [10].

Consider `NS(=O)(=O)c1ccc(N/C=C2\C(=O)Nc3ccc4ncsc4c32)cc1`, for which the inhibition is 41.1% in test [1]; 5.62% in test [2]; 32.9% in [3]; 8.9% in test [4]; 32.9% in test [5]; 4.55% in [6]. Moreover, the inhibition was 15.1% in test [7], 5.92% in test [8], 21.8% in test [9] and -3.83% in [10].

`CCn1c(-c2nonc2N)nc2c(C#CC(C)(C)O)ncc(OCC3CCNCC3)c21`: the inhibition in [1] is 4.1%; in [2], 2.44%; in [3], 5.73%; in [4], -2.19%; in test [5], 2.09%; in test [6] it was -2.65%. The inhibition is 0.19% in [7], -1.08% in test [8], -2.22% in [9] and -2.5% in [10].

In the case of `COc1cccc(-n2ncc3c(N/N=C/c4ccncc4)ncnc32)c1`, the inhibition stood at 85.2% in [1]; 84.5% in test [2]; 94.9% in test [3]; 69.3% in [4]; 89% in [5]; 3.94% in test [6]. Besides, the inhibition was 7.96% in test [7], 47.8% in test [8], 82.8% in test [9] and -5.41% in test [10].

Values taken from ChEMBL document CHEMBL1961873, “Compounds: GSK PKIS; Assays: Nanosyn kinase panel” (2012).
